Assay outcomes: PubChem BioAssay, National Center for Advancing Translational Sciences (NCATS)
AMA1-RON2 inh: qHTS for Inhibitors of AMA1-RON; Towards Development of Antimalarial Drug Lead: Primary Screen; Plasmodium falciparum AMA1 (3D7) - RON2 peptide interaction; 360,000 compounds, 0.2% hits; Potency, µM (doses to about 58.2 µM), for inactives: top-dose activity change, negative = inhibition, usual class: inhibitors; AID 720542, 2013; AlphaScreen AMA1-biotinylated RON2 peptide binding;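 further: 0% = vehicle wells and -100% = peptide control; nearly all actives have a fitted effect of over 45% in size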
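AMA1 (3D7) with his tag at 25 nM final met compounds first, then biotinylated RON2 peptide at 25 nM; detection used donor plus acceptor beads, 10 µg/mL apiece, read by AlphaScreen after 30 min at room temperature.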
Pf growth 48h: Primary qHTS for delayed death inhibitors of the malarial parasite plastid, 48 hour incubation. 310,000 compounds, 5.9% hits. Potency, µM (doses to about 28.7 µM), without a hit: at the top dose activity change, negative = inhibition, usual class: inhibitors. AID 504832, 2011. P. falciparum luciferase growth in erythrocytes, 48 h
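Read-out is firefly luciferase luminescence from an integrated reporter in P. falciparum, so falling signal marks reduced parasite growth. Infected erythrocytes were at 2% hematocrit and 0.1% parasitemia (final) in Albumax-supplemented RPMI 1640.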
AmpC inh detg: qHTS Inhibitors of AmpC Beta-Lactamase (assay with detergent); 370,000 compounds, 0.041% hits; AID 485294, 2010; P00811; Potency, µM (highest dose often 114 µM), without a hit: at the top dose activity change, negative = inhibition, usual class: inhibitors; AmpC hydrolysis of nitrocefin, absorbance 480 nm, 0.01% Triton;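 further: 0% = no-compound wells and -100% = no-enzyme wells; nearly all actives have a fitted effect of over 25% in size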
Target sequence (P00811 whole entry, looked up): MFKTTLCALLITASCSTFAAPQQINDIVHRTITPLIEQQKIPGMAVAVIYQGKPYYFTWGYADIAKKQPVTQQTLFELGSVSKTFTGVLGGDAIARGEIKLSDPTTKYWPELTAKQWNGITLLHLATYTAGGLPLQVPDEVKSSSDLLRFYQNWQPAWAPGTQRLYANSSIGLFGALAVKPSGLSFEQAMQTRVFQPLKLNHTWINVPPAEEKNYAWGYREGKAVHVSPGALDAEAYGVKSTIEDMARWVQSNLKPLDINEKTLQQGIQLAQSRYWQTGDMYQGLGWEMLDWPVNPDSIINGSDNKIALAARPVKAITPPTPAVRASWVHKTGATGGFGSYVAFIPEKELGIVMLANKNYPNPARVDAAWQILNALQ
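20 mM phosphate pH 7.0 + 0.01% (detergent screen) or 0.0001% Triton X-100; 5.3 nM AmpC reagent; cpd preinc 15 min RT; nitrocefin (800 uM stock) to start; A480 q20 s × 4 min; Activity was normalised to no-enzyme and no-compound control wells.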
Pf growth 96h: Primary qHTS for delayed death inhibitors of the malarial parasite plastid, 96 hour incubation; P. falciparum luciferase reporter growth, 96 h; Potency, µM (doses to about 28.7 µM), inactives show top-dose activity change, negative = inhibition, actives largely listed as inhibitors; 320,000 compounds, 6.9% hits; AID 504834, 2011
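Parasite growth measured via integrated firefly luciferase reporter in P. falciparum. Infected erythrocytes at 2% hematocrit, 0.05% parasitemia final were treated 96 hours at 37 C under 5% CO2, and luminescence was read.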
AmpC no deterg: qHTS Inhibitors of AmpC Beta-Lactamase (assay without detergent) | P00811 | AmpC nitrocefin hydrolysis, absorbance 480 nm, 0.0001% Triton | Potency, µM (titrated, usually from 57.1 µM), inactives show at the top dose activity change, negative = inhibition, hits mostly inhibitors | 330,000 compounds, 0.52% hits | AID 485341, 2010;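 further: plate controls were no compound for no effect and no enzyme for full effect; nearly all actives have a fitted effect of over 20% in size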
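20 mM phosphate pH 7.0 + 0.01% (detergent screen) or 0.0001% Triton X-100; 5.3 nM AmpC reagent; cpd preinc 15 min RT; nitrocefin (800 uM stock) to start; A480 q20 s × 4 min; Activity was normalised to no-enzyme and no-compound control wells.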
HCV inhibitor: qHTS Assay for Inhibitors of Hepatitis C Virus (HCV); AID 651820, 2012; 340,000 compounds, 3.4% hits; Huh7.5.1 HCVcc-Cre infection, luciferase reporter, 44 h; Potency, µM (top dose mostly 41.8 µM), inactives show top-dose activity change, negative = inhibition, hits mostly inhibitors
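Antiviral activity was scored by luciferase reporter output from cells infected with HCVcc-Cre (~0.5 moi) in presence of compound, 44 h infection period, cells seeded 1,000/well 4 h prior.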
* hit, by the source's call; ? = inconclusive; . = not tested or not shown; [ ] = remark or other dose. This is a sample that favours compounds with a hit; in the whole collection about 11% have one here. The call rests on the fitted dose curve; in most records, active means well fitted curve in the direction sought with a large enough effect; inconclusive means small, poorly fitted or top-dose-only effect, or another doubt; inactive means no such curve, though single readings can be large; an effect the other way counts as inactive or inconclusive. Unless noted, on the % scale 0 is the no-effect control and ±100 the full control effect; potency means the concentration at half of the fitted maximal effect.

SMILES | AMA1-RON2 inh | Pf growth 48h | AmpC inh detg | Pf growth 96h | AmpC no deterg | HCV inhibitor
Cc1ccc(C)c(CS(=O)(=O)c2cn(CC(=O)N3CCC(C)CC3)c3ccccc23)c1 | 8% | ? | -3% | 5.2µM* | 26% | -3%
CCOc1cc(CNC(=O)c2ccc3nc(CCc4ccccc4)oc3c2)ccc1OC | . | . | -5% | . | . | .
O=C(c1ccc(Cn2c(=O)[nH]c3ccccc3c2=O)cc1)N1CCN(c2ccc(Cl)cc2)CC1 | -10% | ? | -10% | ? | -1% | 11µM*
Cc1cc(C)c(NC(=O)OCCN2CCOCC2)c(C)c1 | 19% | 2% | -9% | 0.23µM* | -3% | 17%
CCOc1ccc(CN2CCNC(=O)C2CC(=O)NCc2csc(C)n2)cc1 (stereo unspecified) | 15% | -3% | -5% | 3.3µM* | 83% | .
CCC(Sc1nc2c(c(=O)n1CC)SC(C)C2)C(=O)OC (stereo unspecified) | -3% | ? | ? | 0.37µM* | 0% | 11%
CCOC(=O)c1cc(-c2ccccc2)sc1NC(=O)CN1C(=O)NC(CC)(c2ccc(F)cc2)C1=O (stereo unspecified) | 21% | ? | 3% | . | -24% | 10µM*
O=[N+]([O-])c1ccc(CSc2ccccn2)cc1 | 10% | . | ? | 25% | -15% | -23%
Cc1cc(C(=O)NC2CC(C)(C)Cc3c2cnn3-c2ccccc2)n(C)n1 (stereo unspecified) | 5% | -3% | -11% | ? | 90% | -15%
COc1ccc(C(=O)CSc2nnc(CNc3ccc(C)cc3C)n2Cc2ccco2)cc1 | -29% | ? | -10% | ? | 0% | 6.3µM*
CS(=O)(=O)N1CCc2cc(C(=O)Nc3ccc(Cl)c(C(F)(F)F)c3)ccc21 | . | . | 22% | . | . | .
CC(=O)c1ccc(N2CCN(C(=O)CCc3nnc4n(C)c(=O)c5sccc5n34)CC2)cc1 | . | . | 15% | . | . | .
CCOc1ccc(NC(=O)C2CCN(c3nc4ccccc4[nH]3)CC2)cc1 | . | . | 8% | . | . | .
O=S(=O)(C(=CNc1ccccc1)S(=O)(=O)c1ccccc1)c1ccccc1 | 0% | -7% | ? | 10µM* | -26% | -3%
Cc1ccc(N2CCN(C(=O)c3c(C)oc4ncn(CC(C)C)c(=O)c34)CC2)c(C)c1 | . | . | 18% | . | . | .
CCc1ccc(NC(=O)Cn2c(=O)n(-c3ccc(OC)cc3)c(=O)c3ccc(C(=O)NCc4ccc(C)cc4)cc32)cc1 | . | . | 3% | . | . | .
COc1ccc(N(CC(=O)NCc2ccccc2)S(=O)(=O)c2c(C)nn(C)c2C)cc1 | -1% | -10% | ? | 13% | 8.9µM* | 22%
NC(=S)Nc1ccc(F)c(F)c1F | -5% | 2.6µM* | 0% | 35% | -14% | 30%
CCS(=O)(=O)c1ncc(N(Cc2ccco2)Cc2sccc2C)c(C(=O)Nc2ccc(C)cc2C)n1 | . | . | 18% | . | . | .
CN(C)c1ccc(NC2=C(Cl)C(=O)c3ccccc3C2=O)cc1 | 7.9µM* | 134% | ? | 18% | -14% | 10µM*
CN(C)c1ccc(/C=C2\CCC/C(=C\c3ccccc3)C2=O)cc1 | -23% | ? | ? | ? | -18% | ?
O=C1C2C(c3ccccc3)CC=CC2[C@H](c2cccc([N+](=O)[O-])c2)N1Cc1ccccc1 (stereo partly specified) | -10% | ? | -1% | ? | -15% | ?
COc1ccc(C2C=C(c3ccc(Cl)cc3)Nc3nc(-c4ccc(Cl)cc4)nn32)cc1 (stereo unspecified) | . | . | -4% | . | . | .
Cc1ccccc1-n1c(SCC(=O)O)nc2sc3c(c2c1=O)CCCC3 | 0% | 6% | -9% | ? | -31% | ?
CC(C)(C)c1ccc(Cn2nnc3c(=O)[nH]c(C4CCCN(C(=O)Cc5cccs5)C4)nc32)cc1 (stereo unspecified) | -11% | ? | -6% | 5.2µM* | 77% | -3%
SMILES | AMA1-RON2 inh | Pf growth 48h | AmpC inh detg | Pf growth 96h | AmpC no deterg | HCV inhibitor
CCCC(CCC)C(=O)NC1CC(=O)N(c2ccc3c(c2)OCCO3)C1 (stereo unspecified) | . | . | -1% | . | . | .
COc1ccc(NC(=O)C2CCN(S(=O)(=O)c3c(C)noc3/C=C/c3ccco3)CC2)cc1 | . | . | 3% | . | . | .
CCOc1ccccc1NC(=O)c1c(C)cc(C)nc1SCC(=O)c1cccc(OC)c1 | . | . | -1% | . | . | .
CC(=O)c1ccc(NC(=O)CSc2cn(CC(=O)N3CCCCC3)c3ccccc23)cc1 | . | . | 11% | . | . | .
CC(C)(C)c1ccc(OCCCNCc2ccccc2)cc1 | -6% | -19% | -3% | 95% | -5% | 11µM*
Cc1cc(N2CCN(c3ccc([N+](=O)[O-])c4cccnc34)CC2)c2ccccc2n1 | 0% | -18% | ? | 7.4µM* | 0% | -17%
CC(=O)Nc1ccc(S(=O)(=O)NCC2CCC(C(=O)NCCc3ccc(C)cc3)CC2)cc1 (stereo unspecified) | . | . | 1% | . | . | .
NC(=O)N/N=C/c1ccc([N+](=O)[O-])o1 | 9% | 12µM* | -6% | 5.4µM* | -5% | ?
Cc1c(N=C2NC(=O)C(CC(=O)Nc3ccccc3)S2)c(=O)n(-c2ccccc2)n1C (stereo unspecified) | 6% | 12% | -2% | . | -22% | 14%
CCN(CC)CCCNc1ccc(-c2nnc(-c3ccc(OCC(C)C)cc3)o2)cn1 | -1% | ? | 2% | ? | 35% | 8.9µM*
CN(C)c1ccc(C(=O)/C=C/c2ccc(Br)cc2)cc1 | -4% | 0% | 1% | 8% | -19% | -6%
CN(C)c1cccc(C(=O)OC(C(=O)Nc2ccc(Cl)cc2C(F)(F)F)c2ccccc2)c1 (stereo unspecified) | 11% | ? | ? | 12µM* | -42% | -16%
Cc1ccc(NC(=O)CCCn2c(=O)c3cccn3c3cccnc32)c(C)c1 | . | . | -7% | . | . | .
COc1ccc(NC(=O)CCN2CC(C)OC(C)C2)c(OC)c1 (stereo unspecified) | -2% | ? | ? | -18% | -21% | 9%
